According to article PMC12440807:

Experiments:
[1] = molecular target: RNA polymerase II-associated factor 1 homolog (UniProt Q8N7H5); assay: cross-link between two proteins; cross-linking mass spectrometry
[2] = molecular target: Transcription elongation factor SPT6 (UniProt Q7KZ85); assay: cross-link between two proteins; affinity purification or IP with mass spectrometry; cross-linking mass spectrometry

| Substance | listed as a hit [1] | listed as a hit [2] |
| --- | --- | --- |
| Transcription elongation factor SPT6, Q7KZ85 | yes |  |
| DNA-directed RNA polymerase II subunit RPB1, P24928 |  | yes |
